Screens as filed in PubChem BioAssay.
Shown are actives, neighbours in structure and some others; about 9.3% of the full set was active somewhere.
VACV mCherry inh = inhibitors of vaccinia virus infection (mCherry reporter signal); Vaccinia virus mCherry reporter infection, fluorescence; Potency, µM (doses to about 36.5 µM), actives largely listed as inhibitors; actives 0.63% (n = 310,000); AID 720579; calls by dose curve; tested in A549 cells; also: nearly all actives have a fitted effect of over 35% in size
HCV inhibitor = inhibitors of hepatitis C virus infection; Huh7.5.1 HCVcc-Cre infection, luciferase reporter, 44 h; AID 651820; actives 3.4% (n = 340,000); Potency, µM (highest dose often 41.8 µM), most hits filed as inhibitors
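Cells seeded at 1,000/well and cultured 4 h, then compounds added followed by HCVcc-Cre virus (~0.5 moi). After 44 h further culture, luciferase substrate was added, plates held 15 min at room temperature, and luminescence read for 15 sec.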
HCMV antiviral = inhibitors of human cytomegalovirus. HFF cells, HCMV-luciferase reporter, 72 h; stronger effect = lower value. activity change, negative = inhibition, % at 57.5 µM. actives 4.5% (n = 410,000); in the data active = activity change below about -60%; inconclusive = no clear call, values can overlap the other calls; inactive = above about -39%
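After 16 h attachment at 37C, HFF cells received test compound and HCMV-luciferase (1 PFU/cell); reporter luminescence read 72 h later, data normalized against buffer-only and known inhibitor Salinomycin.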
FMDV antiviral = foot and mouth disease virus antiviral activity; FMDV antiviral cell-based qHTS; Potency, µM (highest dose often 57.9 µM), usual class: inhibitors; actives 1.2% (n = 410,000); AID 1159524; calls by dose curve; tested in HEK293T cells; also: read-out not given here; nearly all actives have a fitted effect of over 45% in size
Vaccinia Venus = vaccinia inhibition (Venus reporter); Vaccinia virus Venus reporter expression, fluorescence; Potency, µM (highest dose often 36.5 µM), hits mostly inhibitors; actives 0.46% (n = 330,000); AID 720580; calls by dose curve; tested in A549 cells; also: nearly all actives have a fitted effect of over 30% in size
Sm TGR inh = S. mansoni TGR enzyme inhibition; Q962Y6; purified TGR, DTNB reduction, TNB absorbance 405 nm; Potency, µM (titrated, usually from 114 µM), actives largely listed as inhibitors; actives 3% (n = 360,000); also: nearly all actives have a fitted effect of over 60% in size
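Kinetic colorimetric format: TGR-catalysed, NADPH-driven DTNB reduction monitored via TNB absorbance. Enzyme dispensed at 20 nM; compound exposure 15 min at room temperature before reaction start.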
A number is an active result; 0 = inactive; ? = inconclusive; - = not tested or not shown; ! = not confirmed by another sample; [ ] = another dose, or the depositor's remark. Unless noted, calls follow the shape of the dose curve; as a rule, active = well fitted curve in the direction sought with a large enough effect; inconclusive = small, poorly fitted or top-dose-only effect, or another doubt; inactive = no such curve, though single readings can be large; an effect the other way counts as inactive or inconclusive.

SMILES	VACV mCherry inh	HCV inhibitor	HCMV antiviral	FMDV antiviral	Vaccinia Venus	Sm TGR inh
CCc1nc(N)nc(N)c1-c1ccc(NCCN)c([N+](=O)[O-])c1	?	-	-78	0	4.5µM	-
COc1ccc(OCc2cc(C(=O)N3CCC(OC)CC3)no2)c2ccccc12	0	0	0	0	0	0
COc1ccc2c(-c3ccccc3)cc(SCC(=O)N(C)C)nc2c1	0	0	0	0	0	0
CCC(Sc1ccc2nnc(-c3ccc(F)cc3)n2n1)C(=O)OC (configuration not stated)	-	0	-93	0	-	0
O=S(Cc1ccc(Cl)cc1)CC(O)(c1ccccc1)c1ccccc1 (configuration not stated)	-	0	0	0	-	0
COc1ccc(NN=Nc2nc3c([nH]2)c(=O)n(C)c(=O)n3C)cc1	0	?	0	0	0	17.8µM
CC(=O)Oc1ccc(C(=O)[C@H]2[C@H]3C(=O)N(c4ccccc4)C(=O)[C@H]3[C@@H]3C=CC=NN32)cc1	0	0	0	0	0	?
CC1(C(=O)Nc2ccc(Cl)c(Cl)c2)CCN1Cc1ccccc1OC(F)F (configuration not stated)	0	-	0	32µM	0	-
O=C(Nc1cccc(-c2cn3ccccc3n2)c1)c1cccc(Cl)c1	?	11µM	0	?	14µM	0
CN(C)CCCN(C(=O)CCc1ccccc1)c1nc2ccc(F)cc2s1	0	?	0	0	0	0
COc1cc(OC)c(NC(=O)C2CCN(S(=O)(=O)c3ccc4c(c3)CC(C)N4C(C)=O)CC2)cc1Cl (configuration not stated)	-	?	0	?	-	0
COc1ccc(NC(=O)CSc2nc(-c3ccco3)nc3cc(=O)[nH]n23)cc1	0	-	0	0	0	10µM
Cc1ccc(S(=O)(=O)N2CCSC2c2ccco2)cc1 (configuration not stated)	-	0	0	0	0	44.7µM
C[C@H](NC(=O)/C(C#N)=C/c1ccc(O)c(O)c1)c1ccccc1	-	-	-	0	-	-
CC(C)CNC(=S)NNC(=O)c1csc2c1CCCC2	0	0	0	0	0	0
CCOC(=O)c1ccc(N2C(=O)c3[nH]nc(-c4ccc(C)cc4)c3C2c2cccs2)cc1 (configuration not stated)	0	-	?	?	0	0
CCc1ccc2[nH]c(=O)c(CN(CCCN3CCOCC3)C(=O)Nc3ccc(Cl)cc3)cc2c1	?	0	0	0	0	0
O=C(c1cc2c(s1)-c1ccccc1OC2)N1CCN(c2ccc(F)cc2)CC1	0	-	0	0	0	0
COc1ccc(Cc2nc3c4cnn(-c5ccccc5F)c4ncn3n2)cc1	0	-	0	0	0	0
Cc1cc(C)nc(NC(=O)c2ccc(C)o2)n1	-	0	-98.2	0	-	0
O=S(Cc1ccc(Br)cc1)Cc1nnc(SCc2c(Cl)cccc2Cl)n1-c1ccccc1 (configuration not stated)	?	?	?	28.2µM	?	0
CN(CC1COCCO1)C(=O)c1cnn(-c2ncc3c(n2)-c2ccccc2CC3)c1C1CC1 (configuration not stated)	?	-	-	0	0	-
CCOC(=O)N1CCN(C(=O)c2ccc(S(=O)(=O)Nc3ccc(C)cc3)cc2)CC1	0	?	-69	0	0	-
N#CC1=C2SCN(C3CCCCC3)CN2C(=O)CC1c1ccc(Br)cc1 (configuration not stated)	0	-	0	0	0	10µM
CCCCCCN1C=CC(=C2C(=O)c3ccccc3C2=O)C=C1	-	0	-66	0	-	0
SMILES	VACV mCherry inh	HCV inhibitor	HCMV antiviral	FMDV antiviral	Vaccinia Venus	Sm TGR inh
CCc1ccc(/C=C/c2c[nH]c3ccccc23)[n+](CC)c1	0	?	-97	?	0	0
CN(C)Cc1ccccc1OC(=O)N(C)C	-	0	0	0	0	0
N#Cc1ccccc1S(=O)(=O)N1CCN(C(=O)CCNS(=O)(=O)c2ccc(Cl)cc2)CC1	-	0	0	0	-	-
O=C(CSc1nc(-c2cccs2)cc(C(F)(F)F)n1)NCc1ccco1	0	?	-75	-	0	?
Cc1cc(C(=O)COc2ccc(-c3nnco3)cc2)c(C)n1Cc1ccccc1	-	?	-70	?	-	?
Cc1cc2nc(CCN(C(=S)NCC3CCCO3)C3CCCC3)[nH]c2cc1C (configuration not stated)	-	11.2µM	-62.9	0	-	0
CN(C)CCC1(C2=CCCC2)CC/C(=C/c2ccc(Cl)cc2)C1=O (configuration not stated)	?	?	-85.9	0	11.2µM	-
CC(C)c1ccc(-c2noc(C3CCCN(C(=O)c4ccc(F)cc4F)C3)n2)cc1 (configuration not stated)	-	11.2µM	0	?	-	0
CCOC(=O)C1(Cc2ccccc2)CCN(Cc2ccc3c(c2)OCCO3)CC1	0	0	0	0	0	0
COc1ccccc1NC(=O)CSC1CC(=O)N(c2ccc3c(c2)OCO3)C1=O (configuration not stated)	-	0	0	0	-	12.6µM
O=C(Nc1nc(-c2ccc([N+](=O)[O-])cc2)cs1)C1=COCCO1	0	-	0	0	0	-
Cc1ccc(OCC(=O)Nc2ccc(C(=O)Nc3ccccc3C(=O)O)cc2)cc1C	0	-	0	0	0	-
CC1(C(=O)Nc2ccc3c(c2)OCCO3)CN(S(C)(=O)=O)CC(=O)N1C1CCCCCC1 (configuration not stated)	0	-	0	0	0	-
Cc1cccc(NC(=O)c2sc3nc(-c4ccccc4)cn3c2C)c1C	0	-	0	0	0	0
COc1ccc2nc(NC(=O)C3CCCN(S(=O)(=O)c4cccs4)C3)sc2c1 (configuration not stated)	-	13µM	?	0	?	0
CCOc1c(Br)cc(CNC2CCCCCCC2)cc1OC	-	11µM	0	?	-	0
O=C(Oc1ccc(Cl)cc1N1C(=O)CCC1=O)c1ccco1	0	0	0	0	0	0
N#CC(=C(O)CN1CCN(c2ccccc2F)CC1)c1nc(-c2ccccc2)cs1	0	0	-70.8	0	0	-
Cc1ccc(-c2c(C)n3c4c(=O)n(C)c(=O)n(C)c4nc3n2CCCO)cc1	0	-	-73.1	11.2µM	0	0
C#CCN(Cc1ccccc1)S(=O)(=O)C=C	?	0	0	?	1.6µM!	0
CC1CCCCC12NC(=O)N(CC(=O)N1CCN(S(=O)(=O)Cc3ccccc3)CC1)C2=O (configuration not stated)	-	0	0	0	-	0
C[C@@H]1O[C@@H](O[C@@H]2C=C3CC[C@@H]4[C@@H](CC[C@]5(C)[C@H](c6ccc(=O)oc6)CC[C@@]45O)[C@@]3(C)CC2)[C@H](O)[C@H](O)[C@H]1O	10µM	-	-	-	6.3µM	-
